# According to PubChem BioAssay (NCATS):
# Unmarked numbers belong to inactive results. The rule behind the calls is not given here.
# Test system: HIV-1 nucleocapsid protein NCp7 (binding to TG oligonucleotide)
# Assay: HIV Nucleocapsid (AID 346);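 note: potency is for inhibitors that block NC binding and lower polarization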
# Settings: HIV-1 NC / fluorescein-TGTGTGTG probe, fluorescence polarization
# How it was run: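 Reagents dispensed (10 nM TG4xF, 100 nM HIV-1 NC), plates spun, compounds pin-transferred, then incubated 1 hr at room temperature before FP imaging. Buffer: Hepes pH 7.5, 250mM NaCl, 1uM ZnCl2, 100 uM TCEP, 5 mM 2-mercaptoethanol.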
# Potency is the fitted concentration of half-maximal effect.
row,SMILES,Potency
1,O=C(c1csnn1)N1CCC2(CC1)CN(c1cccc(-c3ccccc3)c1)C2,> 20 µM
2,COc1cccc(Cn2c(=O)c(-c3cccc(F)c3)nc3cncnc32)c1,> 20 µM
3,CN1CCN(c2ncc3nc(-c4ccc(Cl)cc4)c(=O)n(C)c3n2)CC1,> 20 µM
4,Cc1noc(C)c1C(=O)N1CCC2(CCN(Cc3cc(C(F)(F)F)cc(C(F)(F)F)c3)CC2)CC1,> 4 µM
5,Cn1c(=O)c(-c2ccc(F)cc2)nc2cncnc21,> 20 µM
6,O=C(c1cnccn1)N1CCC2(CCN(Cc3ccccc3)CC2)CC1,> 20 µM
7,COc1cccc(-c2ccc3ncnc(NCCN4CCOCC4)c3c2)c1,> 20 µM
8,COc1ccccc1CN1CCC2(CC1)CCN(S(=O)(=O)c1ccccc1)CC2,> 20 µM
9,Cc1cnc(CNc2cc(-c3ccccc3C(F)(F)F)ncn2)cn1,> 20 µM
10,Cn1c(=O)c(-c2cccs2)nc2cnc(OCc3ccccc3)nc21,> 20 µM
11,COc1ccc(CNc2ncncc2-c2ccccc2Cl)c(OC)c1,> 20 µM
12,CS(=O)(=O)N1CCC2(CC1)CN(c1ccccc1)C2,> 20 µM
13,COc1ccc(C(=O)N2CCC3(CCCN(C)C3)CC2)cc1,> 20 µM
14,COc1ccccc1-c1nc(NCCc2cnc[nH]2)c2ccccc2n1,> 20 µM
15,CN(Cc1ccco1)c1nc(-c2cccnc2)nc2ccccc12,> 20 µM
16,c1cn(-c2ncnc3ccc(-c4ccoc4)cc23)cn1,> 20 µM
17,O=c1cnc2cnc(N3CCNCC3)nc2n1Cc1cccs1,> 20 µM
